Reference: PubChem BioAssay (EPA / NIEHS)
The source made the active and inactive calls. The calls were made as follows: active = hit-call score of the fitted dose curve at least 0.9, where 1 is the maximum; inactive = score below 0.9.

How the values were obtained:
Details in all cases: mRNA level, 48 h; actives raise or lower the signal
[1] = read-out: Potassium channel subfamily K member 1 (KCNK1), KCNK1 (gene 3775); assay: LTEA_HepaRG_KCNK1: Life Technologies and Expression Analysis (LTEA) Assay for Potassium channel subfamily K member 1 (KCNK1) using HepaRG (AID 2283511)
Method in brief: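 Human HepaRG cultures receive test chemicals for 48 h in 0.5% DMSO, top concentration 100 uM with half-log dilutions. Induction or suppression of KCNK1 mRNA relative to DMSO is derived by bidirectional fitting of qRT-PCR data.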

[2] = read-out: Keratin 19 (KRT19), KRT19 (gene 3880); assay: LTEA_HepaRG_KRT19: Life Technologies and Expression Analysis (LTEA) Assay for Keratin 19 (KRT19) using HepaRG (AID 2283512)
Method in brief: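 HepaRG, 48 h chemical exposure, 8-pt half-log CRC from 100 uM, 0.5% DMSO vehicle, duplicates. Readout: TaqMan qRT-PCR of KRT19 mRNA, housekeeping-normalized (ACTB/GAPDH/POLR2A). Bidirectional fit vs DMSO baseline.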

[3] = read-out: JUN Transcription Factor, JUN (gene 3725); assay: LTEA_HepaRG_JUN: Life Technologies and Expression Analysis (LTEA) Assay for JUN Transcription Factor using HepaRG (AID 2283513)
Method in brief: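 Read-out is JUN transcript level by TaqMan qRT-PCR, normalized to ACTB, GAPDH and POLR2A, after 48 h chemical treatment of HepaRG cells. Concentration-response spanned eight half-log points up to 100 uM in 0.5% DMSO.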

[4] = read-out: Lipoprotein lipase (LPL), LPL (gene 4023); assay: LTEA_HepaRG_LPL: Life Technologies and Expression Analysis (LTEA) Assay for Lipoprotein lipase (LPL) using HepaRG (AID 2283515)
Method in brief: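 Concentration-response testing used half-log steps from 100 uM in 0.5% DMSO on human HepaRG cells, 48 h, duplicate wells. Phenobarbital 1 mM served as induction control; LPL mRNA was normalized to ACTB, GAPDH, POLR2A.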

[5] = read-out: MicroRNA 122 (MIR122), gene 406906; assay: LTEA_HepaRG_MIR122: Life Technologies and Expression Analysis (LTEA) Assay for MicroRNA 122 (MIR122) using HepaRG (AID 2283516); also: the transcript read is the microRNA miR-122
Method in brief: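 Human liver HepaRG cultures receive test chemicals for 48 h at eight half-log concentrations from 100 uM. Expression is quantified by qRT-PCR with ACTB/GAPDH/POLR2A normalization and fitted bidirectionally against 0.5% DMSO.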

[6] = read-out: matrix metalloproteinase-10 (MMP10), MMP10 (gene 4319); assay: LTEA_HepaRG_MMP10: Life Technologies and Expression Analysis (LTEA) Assay for matrix metalloproteinase-10 (MMP10) using HepaRG (AID 2283517)
Method in brief: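 In differentiated HepaRG cultures kept in 0.5% DMSO, test chemicals act for 48 h over an eight-point range with a top dose of 100 uM. Expression is then quantified by TaqMan RT-PCR against ACTB, GAPDH and POLR2A.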

MYC, MYC (gene 4609) = assay: LTEA_HepaRG_MYC: Life Technologies and Expression Analysis (LTEA) Assay for MYC using HepaRG (AID 2283518)
Method in brief: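 qRT-PCR read-out of MYC transcript (Fluidigm TaqMan, housekeeping-normalized) after 48 h chemical exposure of HepaRG cells; eight concentrations, top 100 uM, half-log steps. Bidirectional curve fitting against 0.5% DMSO vehicle baseline.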

[7] = read-out: matrix metalloproteinase-3 (MMP3), MMP3 (gene 4314); assay: LTEA_HepaRG_MMP3: Life Technologies and Expression Analysis (LTEA) Assay for matrix metalloproteinase-3 (MMP3) using HepaRG (AID 2283519)
Method in brief: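 Human liver HepaRG cultures received chemicals (top concentration 100 uM, 0.5% DMSO) for 48 h in duplicate. MMP3 mRNA induction or loss was then assessed via TaqMan qRT-PCR with housekeeping-gene normalisation.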

[8] = read-out: Paternally Expressed 10 (PEG10), PEG10 (gene 23089); assay: LTEA_HepaRG_PEG10: Life Technologies and Expression Analysis (LTEA) Assay for Paternally Expressed 10 (PEG10) using HepaRG (AID 2283520);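 as to AC50: differentiated HepaRG human liver cells in serum-free induction medium with 0.5% DMSO; PEG10 transcript by qRT-PCR normalised to ACTB GAPDH and POLR2A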
Method in brief: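 Human HepaRG cultures are dosed for 48 h across an eight-point half-log series starting at 100 uM, with 0.5% DMSO as vehicle and baseline. Gain or loss of PEG10 transcript is measured by qRT-PCR and fitted in both directions.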

[9] = read-out: Protein phosphatase 2A (PPP2R4), PTPA (gene 5524); assay: LTEA_HepaRG_PPP2R4: Life Technologies and Expression Analysis (LTEA) Assay for Protein phosphatase 2A (PPP2R4) using HepaRG (AID 2283522)
Method in brief: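 Cells were plated, cultured 48 h, switched to serum-free induction medium, then dosed for 48 h (8 points, max 100 uM, 0.5% DMSO). RNA was isolated and PPP2R4 expression measured by TaqMan qRT-PCR.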

[10] = read-out: Phosphatase and tensin (PTEN), PTEN (gene 5728); assay: LTEA_HepaRG_PTEN: Life Technologies and Expression Analysis (LTEA) Assay for Phosphatase and tensin (PTEN) using HepaRG (AID 2283523)
Method in brief: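 Expression of PTEN is quantified in the human liver line HepaRG following two days of dosing (top concentration 100 uM, half-log dilutions, 0.5% DMSO). Values derive from bidirectional curve fitting relative to DMSO controls.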

[11] = read-out: solute carrier (SLC22A1), SLC22A1 (gene 6580); assay: LTEA_HepaRG_SLC22A1: Life Technologies and Expression Analysis (LTEA) Assay for solute carrier (SLC22A1) using HepaRG (AID 2283524);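 as to AC50: differentiated human HepaRG liver cells in serum-free induction medium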
Method in brief: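 Transcript induction or suppression of SLC22A1 in human HepaRG cultures is scored after 48 h chemical treatment, with DMSO (0.5%) as baseline for bidirectional fitting. Concentrations span eight half-log points topping at 100 uM.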

[12] = read-out: Pyruvate Dehydrogenase Kinase 4 (PDK4), PDK4 (gene 5166); assay: LTEA_HepaRG_PDK4: Life Technologies and Expression Analysis (LTEA) Assay for Pyruvate Dehydrogenase Kinase 4 (PDK4) using HepaRG (AID 2283525)
Method in brief: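 Eight-point, half-log concentration series (max 100 uM, 0.5% DMSO) applied to differentiated HepaRG cells for 48 h in duplicate. Endpoint: PDK4 mRNA induction or repression by qRT-PCR against DMSO baseline.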

[13] = read-out: NAD(P)H dehydrogenase [quinone] 1 (NQO1), NQO1 (gene 1728); assay: LTEA_HepaRG_NQO1: Life Technologies and Expression Analysis (LTEA) Assay for NAD(P)H dehydrogenase [quinone] 1 (NQO1) using HepaRG (AID 2283526)
Method in brief: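 Transcript induction or suppression is quantified by qRT-PCR in human HepaRG liver cells dosed for 48 hours. Eight half-log concentrations topping at 100 uM are used, with 0.5% DMSO as vehicle and baseline.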

[14] = read-out: succinate dehydrogenase complex iron sulfur subunit B (SDHB), SDHB (gene 6390); assay: LTEA_HepaRG_SDHB: Life Technologies and Expression Analysis (LTEA) Assay for succinate dehydrogenase complex iron sulfur subunit B (SDHB) using HepaRG (AID 2283528)
Method in brief: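 Readout is SDHB transcript level by qRT-PCR, normalised to three housekeeping genes and fitted bidirectionally against 0.5% DMSO vehicle. Human HepaRG cells were treated for 48 h at up to 100 uM.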

[15] = read-out: Signal transducer and activator of transcription 3 (Homo sapiens) (UniProt P40763); assay: LTEA_HepaRG_STAT3: Life Technologies and Expression Analysis (LTEA) Assay for Signal transducer and activator of transcription (STAT3) using HepaRG (AID 2283529)
Method in brief: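 In this transcriptional endpoint, HepaRG cultures receive test chemicals at up to 100 uM for 48 h, tested in duplicate. STAT3 mRNA is normalized to ACTB, GAPDH and POLR2A.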

[16] = read-out: sulfotransferase 2A1 (SULT2A1), SULT2A1 (gene 6822); assay: LTEA_HepaRG_SULT2A1: Life Technologies and Expression Analysis (LTEA) Assay for sulfotransferase 2A1 (SULT2A1) using HepaRG (AID 2283531)
Method in brief: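 HepaRG, 48 h chemical exposure, 8-pt half-log curve from 100 uM in 0.5% DMSO, duplicates. Readout: TaqMan qRT-PCR of SULT2A1 mRNA, housekeeping-normalized. Bidirectional fit vs DMSO baseline.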

[17] = read-out: Transforming Growth Factor (TGFA), TGFA (gene 7039); assay: LTEA_HepaRG_TGFA: Life Technologies and Expression Analysis (LTEA) Assay for Transforming Growth Factor (TGFA) using HepaRG (AID 2283532)
Method in brief: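 Gene expression of TGFA was quantified by qRT-PCR after human HepaRG cells were treated for 48 h with test chemicals (eight concentrations, highest 100 uM, 0.5% DMSO). Activity in either direction was fitted relative to DMSO.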

[18] = read-out: Transforming Growth Factor (TGFB1), TGFB1 (gene 7040); assay: LTEA_HepaRG_TGFB1: Life Technologies and Expression Analysis (LTEA) Assay for Transforming Growth Factor (TGFB1) Transporter using HepaRG (AID 2283533)
Method in brief: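 qRT-PCR readout of TGFB1 transcript in HepaRG lysates, normalized to three housekeeping genes; gain or loss of signal fitted relative to 0.5% DMSO vehicle. Exposure: 48 h, 8-point curve from 100 uM, duplicate wells.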

[19] = read-out: Nuclear factor NF-kappa-B p105 subunit (Homo sapiens) (UniProt P19838); assay: LTEA_HepaRG_NFKB1: Life Technologies and Expression Analysis (LTEA) Assay for Nuclear Factor Kappa B Subunit 1 (NFKB1) using HepaRG (AID 2283521);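 also: differentiated human HepaRG liver cells in serum-free induction medium; TaqMan qRT-PCR transcript normalised to ACTB GAPDH and POLR2A housekeeping genes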
Method in brief: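 HepaRG, 48 h exposure; 8-pt half-log series from 100 uM in 0.5% DMSO; duplicates. Readout: NFKB1 mRNA by qRT-PCR (Fluidigm arrays), housekeeping-normalized. Gain/loss fit vs DMSO baseline.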

Measured: AC50

Chain of Signal transducer and activator of transcription 3 (Homo sapiens) (P40763 whole entry, looked up): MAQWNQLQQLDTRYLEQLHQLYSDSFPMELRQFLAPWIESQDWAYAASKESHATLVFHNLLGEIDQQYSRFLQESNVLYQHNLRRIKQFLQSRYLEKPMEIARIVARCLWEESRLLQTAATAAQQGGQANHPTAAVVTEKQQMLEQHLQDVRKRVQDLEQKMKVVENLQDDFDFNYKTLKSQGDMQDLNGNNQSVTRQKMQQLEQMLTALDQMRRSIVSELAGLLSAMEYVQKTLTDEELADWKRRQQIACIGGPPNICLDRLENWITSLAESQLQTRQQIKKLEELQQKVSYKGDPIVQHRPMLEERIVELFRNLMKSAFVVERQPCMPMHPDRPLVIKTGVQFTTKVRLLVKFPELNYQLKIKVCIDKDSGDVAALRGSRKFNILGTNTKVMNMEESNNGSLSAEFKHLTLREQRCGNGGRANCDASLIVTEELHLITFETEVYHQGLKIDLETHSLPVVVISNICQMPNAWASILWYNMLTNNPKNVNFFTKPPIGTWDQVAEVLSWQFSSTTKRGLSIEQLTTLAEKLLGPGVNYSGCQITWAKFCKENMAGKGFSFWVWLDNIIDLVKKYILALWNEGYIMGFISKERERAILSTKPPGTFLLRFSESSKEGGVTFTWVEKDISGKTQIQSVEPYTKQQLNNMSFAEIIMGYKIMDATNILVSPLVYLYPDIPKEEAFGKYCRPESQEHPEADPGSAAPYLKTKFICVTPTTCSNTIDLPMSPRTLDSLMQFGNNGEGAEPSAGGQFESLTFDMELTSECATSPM
Chain of Nuclear factor NF-kappa-B p105 subunit (Homo sapiens) (P19838 whole entry, looked up): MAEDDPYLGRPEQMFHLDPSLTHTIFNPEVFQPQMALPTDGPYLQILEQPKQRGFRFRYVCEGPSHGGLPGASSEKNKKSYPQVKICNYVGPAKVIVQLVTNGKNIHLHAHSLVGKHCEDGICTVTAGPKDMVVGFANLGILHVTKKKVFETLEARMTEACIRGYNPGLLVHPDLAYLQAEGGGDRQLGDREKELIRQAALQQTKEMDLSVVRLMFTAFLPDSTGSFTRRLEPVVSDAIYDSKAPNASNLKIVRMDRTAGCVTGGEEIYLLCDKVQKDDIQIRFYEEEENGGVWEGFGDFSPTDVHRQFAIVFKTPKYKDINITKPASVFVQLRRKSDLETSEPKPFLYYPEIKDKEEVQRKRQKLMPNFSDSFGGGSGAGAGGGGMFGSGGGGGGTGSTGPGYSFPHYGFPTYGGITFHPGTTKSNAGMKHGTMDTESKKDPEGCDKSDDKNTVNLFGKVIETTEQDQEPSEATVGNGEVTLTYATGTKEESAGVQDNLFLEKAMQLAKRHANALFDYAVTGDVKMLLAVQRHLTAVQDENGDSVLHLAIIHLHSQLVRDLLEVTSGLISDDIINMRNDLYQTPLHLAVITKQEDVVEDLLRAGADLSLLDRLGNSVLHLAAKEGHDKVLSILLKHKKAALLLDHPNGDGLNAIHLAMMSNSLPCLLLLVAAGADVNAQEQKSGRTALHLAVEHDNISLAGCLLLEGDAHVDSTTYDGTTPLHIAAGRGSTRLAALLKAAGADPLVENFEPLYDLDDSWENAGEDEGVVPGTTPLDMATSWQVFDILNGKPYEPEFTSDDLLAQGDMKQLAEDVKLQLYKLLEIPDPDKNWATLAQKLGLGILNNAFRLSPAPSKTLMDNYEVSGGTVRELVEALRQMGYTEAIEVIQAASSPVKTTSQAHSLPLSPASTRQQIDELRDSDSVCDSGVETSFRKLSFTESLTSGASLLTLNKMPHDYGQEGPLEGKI

Cc1[nH]nc2c1N=C(c1ccccc1Cl)c1cc([N+](=O)[O-])ccc1N2
inactive: [9] | [10] | [13]
active: [1] 3.09 µM | [2] 1.24 µM | [3] 20.5 µM | [4] 13 µM | [5] 7.26 µM | [6] 5.91 µM | MYC, MYC (gene 4609) 82 µM | [7] 9.48 µM | [8] 3.67 µM | [11] 5.69 µM | [12] 0.37 µM | [14] 0.449 µM | [15] 3.77 µM | [16] 28.3 µM | [17] 50 µM | [18] 1.74 µM

CCCCCCCCCCCCOS(=O)(=O)O
inactive: [1] | [4] | MYC, MYC (gene 4609) | [7] | [8] | [13] | [14] | [15] | [17]
active: [2] 79.9 µM | [3] 50 µM | [5] 86.2 µM | [6] 70.2 µM | [11] 77.5 µM | [12] 36.9 µM | [16] 80.2 µM | [18] 80.9 µM

OCC(CO)(CBr)CBr
inactive: [1] | [2] | [3] | [4] | [5] | [6] | MYC, MYC (gene 4609) | [7] | [8] | [19] | [9] | [10] | [11] | [12] | [13] | [14] | [15] | [16] | [17] | [18]

CCCCC=O
inactive: [1] | [2] | [3] | [4] | [5] | [6] | MYC, MYC (gene 4609) | [7] | [8] | [19] | [9] | [10] | [11] | [12] | [13] | [14] | [15] | [16] | [17] | [18]

O=C1NS(=O)(=O)c2ccccc21
inactive: [1] | [2] | [3] | [4] | [5] | [6] | MYC, MYC (gene 4609) | [7] | [8] | [9] | [10] | [11] | [12] | [13] | [14] | [15] | [16] | [17] | [18]

CCCCCCCCCCCCCCC
inactive: [1] | [2] | [3] | [4] | [5] | [6] | MYC, MYC (gene 4609) | [7] | [8] | [19] | [9] | [10] | [11] | [12] | [13] | [14] | [15] | [16] | [17] | [18]

CN(C)CCOC(c1ccccc1)c1ccccc1
inactive: [1] | [2] | [3] | [5] | [6] | MYC, MYC (gene 4609) | [7] | [8] | [9] | [10] | [11] | [12] | [13] | [14] | [15] | [16] | [17] | [18]
active: [4] 50 µM

CCC(C)c1ccccc1O (centres undefined)
inactive: [1] | [2] | [3] | [4] | [5] | [6] | MYC, MYC (gene 4609) | [7] | [8] | [19] | [9] | [10] | [11] | [12] | [13] | [14] | [15] | [16] | [17] | [18]
